Assay [1] in a line: Cellular viability qHTS for adrenocortical cancer (ACC) cell line SW-13 (AID 1963989).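 For activity (max response): cells grown in serum-free medium with ITS supplement; % is set by controls: 0 for no effect and ±100 for the full control effect.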 Note: nearly all actives have a fitted effect of over 65% in size. As to conditions: SW-13 ACC cells viability, CellTiter-Glo, 48 h; activity (max response): hits give low values. Put shortly: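 Luminescent ATP read-out (CellTiter-Glo, 20 min at room temperature) measured metabolically competent SW-13 cells after 48 h compound treatment. Final concentrations spanned up to 46 uM; bortezomib served as positive control.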
A general note: qHTS replaces the single test concentration by a dilution series.

A short description of assay [2]: Cellular viability qHTS for adrenocortical cancer (ACC) cell line NCI-H295R (AID 1963990).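 For activity change, negative = viability loss: 0% = DMSO only wells and -100% = full killing with cytotoxic reference compound.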 Note: nearly all actives have a fitted effect of over 60% in size. Conditions: CellTiter-Glo ATP luminescence, 48 h; series mostly up to 46.1 µM. Put shortly:
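IC50 and maximal efficacy derive from four-parameter logistic modelling of titration curves, with reads scaled between DMSO-only wells (0%) and doxorubicin hydrochloride (100% inhibition). Compounds spanned up to 46 uM over 48 h.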

Structures are written as SMILES. Results filed as inconclusive are left out. Activity calls are given as the source filed them. Calls come from the whole dose curve; as a rule, active = well fitted cell-killing curve with a large enough effect; inconclusive = small, poorly fitted or top-dose-only effect; inactive = flat fitted curve, though single readings scatter.
Potency is the fitted concentration of half-maximal effect.

On to `COC(=O)C1=C(C)NC(c2ncc(F)cc2F)=N[C@@H]1c1ccc(F)cc1Cl`, for which the activity (max response) in assay [1] was -20.4% (inactive). For the same compound, the Potency result in assay [2] is “inactive”.
The matching figures for `Cc1cc(O)cc(C)c1Cl`: 6.52% (inactive) and “inactive”.
Turning to `N#C[C@@H]1C[C@@H]2C[C@@H]2N1C(=O)[C@@H](N)C12CC3CC(CC(O)(C3)C1)C2`, the activity (max response) in assay [1] is 7.26% (inactive). Besides, in assay [2], the Potency entry is “inactive”.
`NCc1ccccc1Sc1ccccc1CO`: the activity (max response) in assay [1] was -6.09% (inactive). In addition, the Potency result in assay [2] was “inactive”.
Take `CC(O)Cn1cnc2c1c(=O)n(C)c(=O)n2C` (configuration not stated): the activity (max response) in assay [1] is -7.87% (inactive). In addition, the Potency entry in assay [2] is “inactive”.
For `CC(C)(c1ccc(OCC(O)CO)cc1)c1ccc(OCC(O)CCl)cc1` (configuration not stated), the activity (max response) in assay [1] is -21.2% (inactive). Besides, the Potency result in assay [2] is “inactive”.
Turning to `CN(C)N(C)C(=O)[C@@]1(Cc2ccccc2)CCCN(C(=O)[C@@H](Cc2c[nH]c3ccccc23)NC(=O)C(C)(C)N)C1`, the activity (max response) in assay [1] was -15.4% (inactive). Also, the Potency result in assay [2] is “inactive”.
The matching figures for `Cc1cccc(-c2[nH]ncc2-c2ccc(F)c(-c3cnn(CCO)c3)c2)n1`: -6.75% (inactive) and “inactive”.
On to `O=C1NC(=O)/C(=C/c2ccc(-c3ccc(F)cc3O)o2)S1`, for which the Potency in assay [1] was 28.2 µM (active); in assay [2], 25.1 µM (active).
For the compound `OC(CCCN1CCCCC1)(c1ccccc1)c1ccccc1`, in assay [1], the activity (max response) was -5.81% (inactive). In assay [2], the Potency result was “inactive”.
For the compound `CS(=O)(=O)c1ccc(-c2nnc(/C=C/c3nnc(-c4ccc(C#N)cc4)o3)n2-c2ccccc2Cl)nc1`, the activity (max response) in assay [1] was -6.81% (inactive). The Potency result in assay [2] was “inactive”.
The matching figures for `C[C@]12CC[C@H](O)CC1=CC[C@@H]1[C@@H]2CC[C@]2(C)C(c3cccnc3)=CC[C@@H]12`: 2.71% (inactive) and “inactive”.
Turning to `Cn1c(-c2ccccc2C(F)(F)F)nnc1C12CCC(c3noc(C4CC(F)(F)C4)n3)(CC1)CC2`, the activity (max response) in assay [1] was -6.22% (inactive). Also, the Potency result in assay [2] was “inactive”.
Consider `CC(C)(CO)n1cc(C(=O)c2cncc(NC(=O)Cc3ccc(Cl)cn3)c2)c2cnc(N)nc21`, for which the activity (max response) in assay [1] was -13.5% (inactive). Further, in assay [2], the Potency result is “inactive”.
For the compound `CN(C)CCNC(=O)COc1c2cccc1Cc1cccc(c1OCC(=O)NCCN(C)C)Cc1cccc(c1OCC(=O)NCCN(C)C)Cc1cccc(c1OCC(=O)NCCN(C)C)C2`, the activity (max response) in assay [1] is 14.5% (inactive). The activity change, negative = viability loss in assay [2] is 4.99% [at 9.17 µM] (inactive).
Consider `CN1CCN(c2ccc(-c3cccc(CN4CCOCC4)c3)cc2NC(=O)c2c[nH]c(=O)cc2C(F)(F)F)CC1`, for which the activity (max response) in assay [1] is -3.17% (inactive). The Potency result in assay [2] is “inactive”.
As to `O=C(c1ccco1)N1CCNCC1`, the activity (max response) in assay [1] is -4.62% (inactive). Besides, the Potency entry in assay [2] was “inactive”.
As for `NC(=O)c1cc[n+](CC2=C(C(=O)[O-])N3C(=O)[C@@H](NC(=O)Cc4cccs4)[C@H]3SC2)cc1`, the activity (max response) in assay [1] is 11.8% (inactive). For the same compound, in assay [2], the Potency result is “inactive”.
As to `C[C@@H]1O[C@@H](O[C@@H]2\C=C/C=C\C=C/C=C\C[C@H](C)OC(=O)/C=C\[C@H]3O[C@@H]3C[C@H](O)C[C@]3(O)C[C@@H](O)[C@@H](C(=O)O)[C@H](C2)O3)[C@H](O)[C@H](N)[C@@H]1O`, the activity (max response) in assay [1] was 8.59% (inactive). Besides, the Potency entry in assay [2] is “inactive”.
The matching figures for `Nc1nc(OCc2cc(Br)cs2)c2[nH]cnc2n1`: -10.5% (inactive) and “inactive”.
As for `CCC(=O)O[C@]1(C(=O)COC)[C@@H](C)C[C@H]2[C@@H]3CCC4=CC(=O)C=C[C@]4(C)C3(F)[C@@H](O)C[C@@]21C` (some centres not stated), the activity (max response) in assay [1] was 1.6% (inactive). For the same compound, in assay [2], the Potency entry was “inactive”.
On to `CC(=O)Nc1ccc(S(=O)(=O)Nc2ccc([N+](=O)[O-])cc2)cc1`, for which the activity (max response) in assay [1] was 3.97% (inactive). Also, in assay [2], the Potency entry was “inactive”.
With `CCCCCC1Nc2cc(C(F)(F)F)c(S(N)(=O)=O)cc2S(=O)(=O)N1` (configuration not stated), the activity (max response) in assay [1] is 4.72% (inactive). In addition, in assay [2], the Potency result was “inactive”.
`Cc1nc2ccccn2c(=O)c1CCN1CCC(C(=O)c2ccc(F)cc2)CC1`: the activity (max response) in assay [1] is -20% (inactive). Moreover, the Potency result in assay [2] is “inactive”.
The matching figures for `O=C(Nc1ccc2c(c1)CCN(Cc1ncn[nH]1)C2)c1ccccc1-c1ccc(C(F)(F)F)cc1`: -15.2% (inactive) and “inactive”.
Take `CC(=O)OCC(=O)[C@@]1(O)CC[C@H]2[C@@H]3CCC4=CC(=O)C=C[C@]4(C)[C@@]3(F)[C@@H](O)C[C@@]21C`: the activity (max response) in assay [1] was 2.62% (inactive). Further, the Potency result in assay [2] is “inactive”.
With `Cc1ccc(O)c2ncccc12`, in assay [1], the activity (max response) was 11.9% (inactive). For the same compound, the Potency in assay [2] is 20.6 µM (active).
Take `Cn1c(=O)c(Oc2ccc(F)cc2F)cc2cnc(NC3CCOCC3)nc21`: the activity (max response) in assay [1] is -3.03% (inactive). Besides, the Potency entry in assay [2] was “inactive”.
As for `COc1ncc(Nc2ncc(C(C)N3CCN(S(C)(=O)=O)CC3)cc2-c2nc(C)nc(N)n2)cc1F` (configuration not stated), the activity (max response) in assay [1] is -11.9% (inactive). In assay [2], the Potency result is “inactive”.
As to `O=C(O)Cn1c(=O)n(Cc2ccc(Br)cc2F)c(=O)c2ccc(Cl)cc21`, the activity (max response) in assay [1] was 14.5% (inactive). In assay [2], the Potency entry was “inactive”.
`c1ccc(CNCCNCc2ccccc2)cc1`: the activity (max response) in assay [1] was -0.207% (inactive). The Potency result in assay [2] was “inactive”.

These data come from PubChem BioAssay (NCATS).
